From PubChem BioAssay AID1159580 (chemical genetic matrix, 2015)
Where “and” joins values, the source holds several entries; their conditions need not be identical. Equal entries are not always repeated. The campaign covered roughly 5,500 compounds. About 2,000 (36%) were called active. About 18% were inconclusive and are not listed. Rule as the data show it: active = normalized growth mostly below about 0.91 (no sharp cut-off); inconclusive = no clear call, values can overlap the other calls; inactive = mostly above about 0.92. This is one part of the list.

Test: chemical genetic growth profiling, strain panel (AID 1159580);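 also: tested at 20 µM; growth read once vehicle control cultures reached saturation at 30 °C; 1 = growth at the plate median or of vehicle wells; lower values mean less growth of the strain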
Details: S. cerevisiae deletion strains, growth OD

Measured: normalized growth

CCCN(CCC)C(=O)C(CCC(=O)O)NC(=O)c1ccccc1 (stereo not given)
inactive: locus YAL013W, strain DEP1, hits give low values 0.996 and 1.01 | locus YAL021C, strain ccr4, hits give low values 0.98 | locus YAL026C, strain drs2, hits give low values 0.987 | locus YAL030W, strain snc1, hits give low values 1 | locus YAL040C, strain CLN3, hits give low values 1 | locus YBL061C, strain skt5, hits give low values 0.983 | locus YBR009C, strain hhf1, hits give low values 0.992 | locus YBR021W, strain FUR4, hits give low values 1.01 | locus YBR023C, strain chs3, hits give low values 0.992 | locus YBR171W, strain sec66, hits give low values 0.98 | locus YBR229C, strain ROT2, hits give low values 0.999 | locus YBR231C, strain swc5, hits give low values 0.979 | locus YBR279W, strain paf1, hits give low values 0.979 | locus YCL011C, strain gbp2, hits give low values 0.983 | locus YCL016C, strain dcc1, hits give low values 1.01 | locus YCL029C, strain bik1, hits give low values 0.985 | locus YCL061C, strain MRC1 (second series), hits give low values 1 | locus YCL061C, strain MRC1, hits give low values 0.994 | locus YCL069W, strain vba3, hits give low values 0.996 | locus YCR088W, strain abp1, hits give low values 0.98 | locus YDL005C, strain med2, hits give low values 0.99 | locus YDL035C, strain GPR1, hits give low values 1.02 | locus YDL040C, strain nat1, hits give low values 0.993 | locus YDL074C, strain BRE1, hits give low values 0.987 | locus YDL101C, strain DUN1, hits give low values 0.994 | locus YDL134C, strain PPH21, hits give low values 0.996 | locus YDL185W, strain tfp1, hits give low values 0.958 | locus YDL192W, strain arf1, hits give low values 0.979 | locus YDR001C, strain nth1, hits give low values 0.973 | locus YDR069C, strain doa4, hits give low values 0.993 | locus YDR101C, strain arx1, hits give low values 0.994 | locus YDR137W, strain rgp1, hits give low values 1.02 | locus YDR150W, strain NUM1, hits give low values 0.991 and 0.999 | locus YDR159W, strain sac3, hits give low values 0.935 | locus YDR162C, strain NBP2, hits give low values 1 | locus YDR195W, strain ref2 1.02 | locus YDR297W, strain sur2, hits give low values 0.987 | locus YDR318W, strain mcm21, hits give low values 0.994 | locus YDR334W, strain swr1, hits give low values 0.962 | locus YDR335W, strain msn5, hits give low values 0.981 | locus YDR363W, strain ESC2, hits give low values 1.01 | locus YDR388W, hits give low values 1 | locus YDR392W, strain spt3, hits give low values 0.986 | locus YDR502C, strain sam2, hits give low values 1.01 | locus YEL003W, strain gim4, hits give low values 0.997 | locus YEL037C, strain rad23, hits give low values 0.982 | locus YEL061C, strain CIN8 (second series), hits give low values 0.965 | locus YEL061C, strain CIN8, hits give low values 0.992 | locus YER002W, strain NOP16, hits give low values 0.986 | locus YER015W, strain faa2, hits give low values 0.989 | locus YER016W, strain bim1, hits give low values 0.992 | locus YER110C, hits give low values 0.991 | locus YER111C, strain swi4, hits give low values 0.996 | locus YER155C, strain BEM2 (second series), hits give low values 0.985 | locus YER155C, strain BEM2, hits give low values 1 | locus YER167W, strain BCK2, hits give low values 0.993 | locus YFR010W, strain ubp6, hits give low values 0.982 | locus YGL078C, strain dbp3, hits give low values 0.996 | locus YGL086W, strain mad1, hits give low values 1.01 | locus YGL167C, strain pmr1, hits give low values 0.986 | locus YGL173C, strain kem1, hits give low values 0.982 | locus YGL227W, strain vid30, hits give low values 0.986 | locus YGL240W, strain doc1, hits give low values 0.987 | locus YGL248W, strain PDE1, hits give low values 1.01 | locus YGL253W, strain hxk2, hits give low values 0.982 | locus YGR078C, strain PAC10, hits give low values 0.984 and 1.01 | locus YGR135W, strain pre9, hits give low values 0.989 | locus YGR229C, strain SMI1, hits give low values 1.02 | locus YGR252W, strain gcn5, hits give low values 1.13 | locus YHR013C, strain ard1, hits give low values 1.01 | locus YHR027C, strain rpn1, hits give low values 0.982 | locus YHR030C, strain SLT2, hits give low values 0.992 | locus YHR079C, strain IRE1 (second series), hits give low values 0.991 | locus YHR079C, strain IRE1, hits give low values 0.979 | locus YHR094C, strain hxt1, hits give low values 0.943 | locus YHR129C, strain ARP1, hits give low values 0.998 | locus YHR142W, strain chs7, hits give low values 0.977 | locus YHR200W, strain rpn10, hits give low values 0.989 | locus YIL066C, strain RNR3, hits give low values 0.994 | locus YIL073C, strain SPO22, hits give low values 0.93 | locus YIL125W, strain kgd1, hits give low values 0.985 | locus YIR030C, strain dcg1, hits give low values 0.988 | locus YJL092W, strain hpr5, hits give low values 0.997 | locus YJL095W, strain BCK1 (second series), hits give low values 0.968 | locus YJL095W, strain BCK1, hits give low values 0.968 and 0.993 | locus YJL115W, strain asf1, hits give low values 0.99 | locus YJL129C, strain trk1, hits give low values 0.968 | locus YJL134W, strain LCB3, hits give low values 1 | locus YJL154C, strain vps35, hits give low values 0.962 | locus YJL164C, strain tpk1, hits give low values 1 | locus YJL166W, strain qcr8, hits give low values 0.983 | locus YJL168C, strain set2, hits give low values 0.985 | locus YJL187C, strain SWE1 (second series), hits give low values 0.982 | locus YJR043C, strain POL32, hits give low values 0.985 | locus YJR066W, strain TOR1, hits give low values 0.926
